# Data published in PubChem BioAssay (NCATS).
# Results filed as inconclusive are left out. Calls of active or inactive are those of the source. Unless noted, the call rests on the fitted dose curve. Non-standard residues stand in square brackets, D forms with d. Residues, ends and D or L forms follow the SMILES beside them. *: point of attachment. Nva = CCC[C@H](N)C(=O)O; Cbz = O=C(OCc1ccccc1)*
# Assays:
# [1] = qHTS for identification of novel therapeutic agents for treatment of microphthalmiaassociated transcription factor (MiT) renal cell carcinoma (RCC) (AID 1963991); conditions: CellTiter-Glo, 48 h; for z-score: stronger effect = lower value; for Potency: active = Z-AUC below -0.8 in all three lines
# Procedure, shortened: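 Three TFE3-fusion RCC cell lines (UOK109, UOK124, UOK145), 500 cells/well, were exposed to the 1912-compound MIPE 4.0 library for 48 hours at 37 C. Viability was read by CellTiter-Glo luminescence, normalised to DMSO (100%) and empty wells (0%), with 11-concentration curve fits.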
# [2] = qHTS drug screen for cell cycle checkpoint inhibitors in PARPi-resistant BRCA-mutant ovarian cancer cell lines. (AID 1963452); conditions: PEO1/OlaR viability, CellTiter-Glo luminescence, 96 h; for Z-AUC: stronger effect = lower value
# Procedure, shortened: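 PEO1, PEO4 and PEO1/OlaR ovarian cancer cells, 600 per well, exposed 96 h at 37C to a dilution series. Viability read by CellTiter-Glo luminescence, normalized to DMSO and empty wells; activity summarized as Z-AUC.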
# 3D7 = assay: qHTS profiling for inhibitors of Plasmodium falciparum proliferation (AID 504749; active means well fitted inhibition curve with a large enough effect; further: nearly all actives have a fitted effect of over 60% in size); conditions: P. falciparum in erythrocytes, SYBR Green DNA, 72 h; series mostly up to 28.7 µM
# Procedure, shortened: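 P. falciparum-infected erythrocytes (0.3% parasitemia, 2.5% hematocrit) incubated with compound 72 h at 37 C, 5% CO2. Parasite DNA detected by SYBR Green after lysis, overnight at room temperature; normalised to 0.29 uM artemisinin and DMSO.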
# [3] = TFE3-RCC UOK109 viability, measured here: UOK109 Z-AUC
# [4] = TFE3-RCC viability, measured here: UOK124 Z-AUC
# [5] = TFE3-RCC viability, measured here: UOK145 Z-AUC
# [6] = measured here: PEO1 parental Z-AUC
# Potency means the concentration at half of the fitted maximal effect.
smiles,measurement,setting,value
N[C@H]1CN(c2c(F)cc3c(=O)c(C(=O)O)cn(C4C[C@@H]4F)c3c2Cl)CC12CC2 (stereo partly specified),z-score,[1]; [3],0.717
same,z-score,[1]; [4],1.4
same,z-score,[1]; [5],-0.145
CC[C@H]1OC(=O)[C@H](C)[C@@H](O[C@H]2C[C@@](C)(OC)[C@@H](O)[C@H](C)O2)[C@H](C)[C@@H](O[C@@H]2O[C@@H](C)C[C@H](N(C)C)[C@@H]2O)[C@](C)(O)C[C@@H](C)C(=O)[C@H](C)[C@@H](O)[C@]1(C)O,z-score,[1]; [3],0.677
same,z-score,[1]; [4],0.444
same,z-score,[1]; [5],0.443
NC(=O)c1ncn([C@@H]2O[C@H](CO)[C@@H](O)[C@@H]2O)c1O,z-score,[1]; [3],0.702
same,z-score,[1]; [4],0.298
same,z-score,[1]; [5],0.0692
CC(=O)NC(CS)C(=O)O (stereo unspecified),z-score,[1]; [3],0.609
same,z-score,[1]; [4],0.0619
same,z-score,[1]; [5],0.159
Cc1ccc(O)c(C(CCN(C(C)C)C(C)C)c2ccccc2)c1 (stereo unspecified),z-score,[1]; [3],0.603
same,z-score,[1]; [4],0.794
same,z-score,[1]; [5],0.77
O=C(C=CC=Cc1ccc2c(c1)OCO2)N1CCCCC1,z-score,[1]; [3],0.531
same,z-score,[1]; [4],0.306
same,z-score,[1]; [5],0.432
C=CC(=O)Nc1ccc2ncnc(Nc3ccc(OCc4cccc(F)c4)c(Cl)c3)c2c1,Z-AUC,[2],-0.749 (inactive)
same,Z-AUC,[2]; [6],-1.48
same,Z-AUC,[2]; measured here: PEO4 Z-AUC,-1.57
same,Potency,[1]; TFE3-RCC UOK109 viability,590 nM (active)
same,z-score,[1]; [3],-2.47
same,z-score,[1]; [4],-3.02
same,z-score,[1]; [5],-1.72
CCC[C@@H](C=O)NC(=O)[C@H](CC(C)C)NC(=O)[C@H](CC(C)C)NC(=O)OCc1ccccc1 (Cbz-Leu-Leu-[Nva]-aldehyde),Z-AUC,[2],-1.63 (inactive)
same,Z-AUC,[2]; [6],-1.42
same,Z-AUC,[2]; measured here: PEO4 Z-AUC,-1.86
same,Potency,[1]; TFE3-RCC UOK109 viability,4180 nM (active)
same,z-score,[1]; [3],-1.03
same,z-score,[1]; [4],-2.77
same,z-score,[1]; [5],-1.34
NC(=O)c1ncn([C@@H]2O[C@H](CO)[C@@H](O)[C@@H]2O)c1N,z-score,[1]; [3],0.684
same,z-score,[1]; [4],0.695
same,z-score,[1]; [5],0.605
Cc1cnc(Nc2ccc(CN3CCOCC3)cc2)nc1Nc1cccc(S(=O)(=O)NC(C)(C)C)c1,Z-AUC,[2],-2.02 (inactive)
same,Z-AUC,[2]; [6],-1.2
same,Z-AUC,[2]; measured here: PEO4 Z-AUC,-1.56
same,Potency,[1]; TFE3-RCC UOK109 viability,4180 nM (active)
same,z-score,[1]; [3],-1.32
same,z-score,[1]; [4],-0.971
same,z-score,[1]; [5],-1.1
CCC(C(=O)O)C1CCC(C)C(C(C)C(O)C(C)C(=O)C(CC)C2OC3(C=CC(O)[C@@]4(CC[C@](C)(C5CC[C@@](O)(CC)C(C)O5)O4)O3)C(C)CC2C)O1 (stereo partly specified),Potency,[2],1380 nM (active)
same,Z-AUC,[2]; [6],-1.77
same,Z-AUC,[2]; measured here: PEO4 Z-AUC,-1.98
same,Potency,3D7,794 nM (active)
